Where “and” joins values, the source holds several entries; their conditions need not be identical. Equal entries are not always repeated. The panel holds about 83,000 compounds, 20% with a hit somewhere; the sample as a whole holds those more often.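 Testing used 96-well plates and a 48-hour single-concentration exposure. Example: -40 means 40% of the starting cells died.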 Calls of active or inactive are those of the source. The calls were made as follows: active = growth percent below 10; inactive = the rest.

This is an account of results in PubChem BioAssay (NCI).

The assay concerns MDA-MB-468 breast. In words: NCI-60 one-dose screen, 48 h (100 = growth as untreated, 0 = no growth, -100 = all killed). The note with it: 10 µM unless noted.
As for `COc1cc2nc(-c3ccc(C(F)(F)F)cc3)cc(OCCCN3CCC(O)CC3)c2cc1OC`, the growth was 44% (inactive). Regarding `COc1ccc(/C=C/C(=O)c2ccc(NC(=O)CN3CCN(c4cc5c(cc4F)c(=O)c(C(=O)O)cn5C4CC4)CC3)cc2)cc1`, the growth is 99.1% (inactive).

Regarding `NC(Cc1ccc(O)c([N+](=O)[O-])c1)C(=O)O` (centres undefined), the growth is 101% (inactive). With `COc1ccc(Sc2[nH]c(C=O)c3ccccc23)cc1` the figure was 9.32% (active). Take `Nc1nc(-c2ccnc(Cl)c2)nn1-c1nc2ccccc2s1`: the growth is 107% (inactive). With `O=C(CCCCC(=O)Nc1ccc2c(c1)/C(=C/c1ccc[nH]1)C(=O)N2)NO` the figure was 49% (inactive). With `Cc1nc2cc(Nc3nc(Nc4ccc(F)cc4)nc(-c4ccc(Cl)cc4)n3)ccc2n1Cc1ccccc1` the figure was 74.3% (inactive); with `OCCN1CCCN(CCCN2c3ccccc3Sc3ccc(C(F)(F)F)cc32)CC1`, 39.6% (inactive). For `Nc1nc2ccccc2c2c(=O)c3cccc(Cl)c3sc12`, the growth is -0.88% (active). The value for `C=C(C)Cn1c(SCC(=O)c2cccs2)nc2sc3c(c2c1=O)CCCC3` was 68.6% (inactive); that for `C=C1C(=O)O[C@@H]2C[C@@H](C)CCC(=O)[C@](C)(OC(C)=O)C[C@H](OC(=O)/C(C)=C\C)[C@@H]12` was 32.7% (inactive). For the compound `O=c1c(-c2nc3ccccc3[nH]2)cc2ccccc2n1Cc1cn(Cc2ccc(N3CCOCC3)cc2)nn1`, the growth is 64.3% (inactive). As to `Cc1ccc(C(=O)/C(=C/c2ccc([N+](=O)[O-])cc2)S(=O)Cc2ccccc2)cc1` (centres undefined), the growth was -54.1% (active).

`COc1ccc2[nH]cc(-c3nonc3-c3c[nH]c4ccc(Br)cc34)c2c1`: the growth is 77.8% (inactive). As to `CSc1nc(NCc2ccccc2)c(C#N)c(-c2cccc([N+](=O)[O-])c2)n1`, the growth is 110% (inactive). Take `CN(C)c1ccc(C2(Cl)c3ccccc3N(C)c3ccccc32)cc1`: the growth is 50.8% (inactive).

As for `CCOC(=O)c1c(NC(=O)c2ccccc2C(F)(F)F)sc2c1CCC(=O)C2`, the growth is 58.6% (inactive).

Turning to `CCCCn1c(=O)[nH]c(N)c(C(c2ccc(Cl)cc2)c2c(N)[nH]c(=O)n(CCCC)c2=O)c1=O`, the growth was 10.1% (inactive).

Regarding `N#Cc1cncc(-c2ccc3ncnc(Nc4cccc(Cl)c4)c3c2)c1`, the growth is 9.34% (active). The value for `COc1ccccc1NS(=O)(=O)c1cccc(C(=O)Nc2ccc(Br)cc2)c1` was 3.03% (active); that for `NS(=O)(=O)c1cccc(Nc2nc(SCC(=O)c3ccc(Cl)cc3)nc3ccccc23)c1` was 80.1% (inactive). With `Cc1ccc(Cn2c(-c3cccs3)nc3ccccc32)cc1`, the growth is 67.5% (inactive). With `Clc1ccc(-c2nnc(COc3ccc(C4=NNC(c5ccco5)C4)cc3)o2)cc1` (centres undefined) the figure was 9.43% (active); with `CN1CCN(CCCNc2nccc(-c3c(-c4ccc(F)c(O)c4)nc4sccn34)n2)S1(=O)=O`, 92.9% (inactive). Take `O=C(Cc1nc2ccc([N+](=O)[O-])cc2nc1CC(=O)c1cccnc1)c1cccnc1`: the growth was 75.7% (inactive).

For the compound `COc1ccccc1OC(=O)Oc1ccccc1OC`, the growth is 106% (inactive) and 119% (inactive). The value for `COc1ccc2nc3cc(Cl)ccc3c(N3CCN(c4ccnc(N5CCOCC5)n4)CC3)c2c1` was -54.8% (active); that for `COc1ccc(C2=NN(C=O)C(c3ccc(Oc4nc5c(c(=O)n(C)c(=O)n5C)n4C)c(OC)c3)C2)cc1` (centres undefined) was 73.6% (inactive). With `CN1C(=O)N(C)C2C1NN=c1s/c(=C\c3ccsc3)c(=O)n12` (centres undefined) the figure was 34.3% (inactive).

For the compound `Cc1cc2ccccc2cn1`, the growth is 96.6% (inactive) and 102% (inactive). The value for `CCCCCCCCCCSC(=N)N` was -83.1% (active); that for `CC(C)[C@H]1c2[nH]c3ccccc3c2C[C@H]2C(=O)N(CCCCCCC(=O)NO)CC(=O)N12` was 64.2% (inactive); that for `Cc1cccc(/C=C\C(=O)c2ccccc2)c1` was 105% (inactive) and 99% (inactive). Take `COc1ccc(C/C(C)=C(\c2ccc(Cl)cc2)c2ccc(OCCN3CCCC3)cc2)cc1`: the growth was 70% (inactive). The value for `O=C(NNc1ccccc1)c1ccccc1` was 87.1% (inactive) and 103% (inactive). The value for `CCOC(=O)c1c2c(c(C)n1Cc1ccc(OC)cc1)-c1oncc1CC2` was 97.8% (inactive).

Turning to `O=S(=O)(O)c1ccc2c(c1)Sc1cc(S(=O)(=O)O)ccc1O2`, the growth is 107% (inactive). The value for `CCSc1oc(-c2ccccc2)nc1[P+](c1ccccc1)(c1ccccc1)c1ccccc1` was -37.6% (active). For `CCN(Cc1ccccc1)c1ccc(C=O)cc1`, the growth was 62.9% (inactive).
